# NPSR antag = neuropeptide S receptor (human) antagonism, cAMP. Q6W5P4. CHO-NPSR cells, cAMP TR-FRET, antagonist mode. Potency, µM (top dose mostly 38.3 µM), inactives show at the highest dose activity change, negative = inhibition, most hits filed as inhibitors. 220,000 compounds, 1% hits. AID 1461; further: potency means the concentration at half of the fitted maximal effect; nearly all actives have a fitted effect of over 50% in size
# Target sequence (Q6W5P4 whole entry, looked up): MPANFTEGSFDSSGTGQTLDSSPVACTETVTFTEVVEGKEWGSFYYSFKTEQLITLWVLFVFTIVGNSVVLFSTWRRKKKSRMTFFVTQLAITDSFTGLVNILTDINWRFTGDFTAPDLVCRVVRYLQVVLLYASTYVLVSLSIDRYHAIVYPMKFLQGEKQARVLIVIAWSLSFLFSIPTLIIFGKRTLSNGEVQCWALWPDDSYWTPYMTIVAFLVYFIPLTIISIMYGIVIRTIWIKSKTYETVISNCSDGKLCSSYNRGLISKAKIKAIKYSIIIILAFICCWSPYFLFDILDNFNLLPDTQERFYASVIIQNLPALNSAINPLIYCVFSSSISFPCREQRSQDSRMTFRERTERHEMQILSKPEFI
# FBPA coupling cs = coupling enzyme interference in Giardia aldolase counter-screen. coupling enzyme system counterscreen, AmpLite Red fluorescence. activity change, negative = inhibition, % at 58.2 µM, hits read low. 290,000 compounds, 0.67% hits. AID 2472; in the data active means activity change below about -30%
#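 Fluorescence at 525 nm excitation and 598 nm emission measured inhibition of the coupled detection system without aldolase. Compounds (at 57.5 uM final) were preincubated 10 min at room temperature with coupling enzyme reagent before a 20 min substrate/AmpLite Red step.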
# RGS12 GoLoco inh = blocks human Gai1 binding to RGS12 GoLoco peptide, red readout. Gai1:RGS12 GoLoco peptide FP, rhodamine, 10 min. Potency, µM (top dose mostly 61.6 µM), inactives show at the highest dose activity, negative = inhibition, hits mostly inhibitors. 230,000 compounds, 0.44% hits. AID 880; active means well fitted inhibition curve with a large enough effect, not every such curve was filed as active; inactive means no such curve, though single readings can be large or run the other way; further: potency means the concentration at half of the fitted maximal effect; nearly all actives have a fitted effect of over 30% in size
# ALDH1A1 inh = ALDH1A1 (human) enzyme inhibition. P00352. Purified ALDH1A1, NADH fluorescence, propionaldehyde substrate. Potency, µM (series often up to 75.3 µM), for the others: top-dose activity, negative = inhibition, usual class: inhibitors. 220,000 compounds, 7.3% hits; active means well fitted inhibition curve with a large enough effect, not every such curve was filed as active; inconclusive means small, poorly fitted or top-dose-only effect, or another doubt; inactive means no such curve, though single readings can be large or run the other way;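 further: potency means the concentration at half of the fitted maximal effect; plate controls were no enzyme wells and a reference inhibitor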
# JMJD2E inh = inhibitors of human JMJD2E histone demethylase | 230,000 compounds, 1.6% hits | Potency, µM (highest dose often 57.1 µM), for inactives: at the highest dose activity change, negative = inhibition, most hits filed as inhibitors | JMJD2E catalytic domain, FDH-coupled NADH fluorescence (FDH is formaldehyde dehydrogenase) | B2RXH2; active means well fitted inhibition curve with a large enough effect, not every such curve was filed as active; inconclusive means small, poorly fitted or top-dose-only effect, or another doubt; inactive means no such curve, though single readings can be large or run the other way;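 further: potency means the concentration at half of the fitted maximal effect; 0% = wells with enzyme and -100% = buffer wells without enzyme; nearly all actives have a fitted effect of over 50% in size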
# Target sequence (B2RXH2 1-337 limits assumed): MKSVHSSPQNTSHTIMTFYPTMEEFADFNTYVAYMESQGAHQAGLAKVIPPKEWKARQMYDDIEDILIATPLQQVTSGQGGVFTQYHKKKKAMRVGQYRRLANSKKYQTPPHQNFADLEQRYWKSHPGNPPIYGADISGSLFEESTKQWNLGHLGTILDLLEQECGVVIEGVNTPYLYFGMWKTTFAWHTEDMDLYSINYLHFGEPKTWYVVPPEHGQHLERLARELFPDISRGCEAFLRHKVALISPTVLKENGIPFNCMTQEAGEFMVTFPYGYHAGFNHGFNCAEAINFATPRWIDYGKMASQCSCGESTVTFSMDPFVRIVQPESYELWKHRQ
# Sfp inh = blocks B. subtilis Sfp PPTase activity. Biochemical Sfp PPTase activity, qHTS. 310,000 compounds, 3.5% hits. AID 1490. Q9F4F7. Potency, µM, inactives show largest response in the series, negative = inhibition, actives largely listed as inhibitors;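 further: the enzyme is Sfp with the accession as filed and its product quenches rhodamine fluorescence; potency means the concentration at half of the fitted maximal effect; 0% = enzyme reaction without inhibitor and -100% = no enzyme wells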
#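 Sfp 15 nM + cpd, 15 min RT; start w/ rhodamine-CoA 5 uM, BHQ-2-YbbR 12.5 uM (final); 50 mM Hepes pH 7.6, 10 mM MgCl2, 0.01% NP-40, 0.01% BSA; read 525/598 nm at 0 and 30 min.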
# * = called active by the depositor; ? = inconclusive; . = no result given; ! = not confirmed by another sample; [ ] = dose if it differs, or a comment. This is a sample that favours compounds with a hit; in the whole collection about 8.5% have one here. Unless noted, the call rests on the fitted dose curve; in most records, active means well fitted curve in the direction sought with a large enough effect; inconclusive means small, poorly fitted or top-dose-only effect, or another doubt; inactive means no such curve, though single readings can be large; an effect the other way counts as inactive or inconclusive. Unless noted, on the % scale 0 is the no-effect control and ±100 the full control effect.
SMILES,NPSR antag,FBPA coupling cs,RGS12 GoLoco inh,ALDH1A1 inh,JMJD2E inh,Sfp inh
CCCCCc1nc2c(c(=O)c3ccccc3n2C)c(=O)n1C1CCCCCC1,10µM*,2,43%,3.5µM*,-3%,40µM*
CC1=NN(c2ccccc2)C(=O)C1/C=C1/C(=O)NC(=O)N(c2cccc(C)c2)C1=O (stereo unspecified),-10%[46.1 µM],9,10%,3%,-1%,-13%
CCc1ccc(N2C(=O)NC(=O)/C(=C\C=C\c3ccco3)C2=O)cc1,10µM*,-2,88%,.,-17%,50µM*
CN1CCc2cc(O)c(O)cc2C1Cc1ccc(O)c(O)c1 (stereo unspecified),.,-9,.,.,.,?
O=C(O)[C@@H]1Cc2[nH]cnc2C(c2cccnc2)N1 (stereo partly specified),.,0,2%,-7%,?,?
Brc1c(NC2=NCCN2)ccc2nccnc12,11%,-21,1%,16µM*!,20µM*,-8%
Cc1cc(SCc2sc(-c3ccc(C(F)(F)F)c(F)c3)nc2C)ccc1OCC(=O)O,.,2,-1%,?,-14%,-21%
CC(O)CN(CCN(CC(C)O)CC(C)O)CC(C)O (stereo unspecified),.,.,.,.,.,79µM*
COc1cc(C=C2C(=O)NC(=O)NC2=O)ccc1O,-11%,-3,-1%,19µM*,-7%,?
CN(CCOc1ccc(C=C2C(=O)NC(=O)NC2=O)cc1)c1ccccn1,-18%,4,-4%,?,?,79µM*
CCc1ccc(CNCCc2c[nH]c3ccccc23)cc1,.,0,.,.,.,-22%
CSc1ncc(/C=C2/C(=O)NC(=O)N(c3ccc(Cl)cc3)C2=O)cn1,-46%,-1,-2%,?,?,56µM*
O=C1C(Cl)=C(Cl)C(=O)C(Cl)=C1Cl,.,-65*,0.22µM*,0.4µM*,?,-85%
C=CCn1c(O)c(C=NCCCn2ccnc2)c(=O)[nH]c1=O,38%,4,-13%,.,1%,-8%
CN1CCC(c2c[nH]c3ccccc23)C1 (stereo unspecified),15%,-1,0%,.,22µM*,-3%
COc1ccc(-n2c(C)cc(C(=O)C[N+]34CCN(CC3)CC4)c2C)cc1,4%,7,-19%,0%,22µM*,-3%
O=C(c1cn(Cc2ccccc2)c2ccccc12)C1CC1,10µM*,0,8%,9%,-1%,-8%
CCC(C)N1C(=O)/C(=C/c2ccc3c(c2)CCN3CCCCl)C(=O)NC1=S (stereo unspecified),-48%,1,134%,0.22µM*,0%,?
Cn1cc(C(=O)C(=O)N[C@H]2CN3CCC2CC3)c2ccccc21,.,0,3%,-1%,-2%,56µM*!
C[C@@H](N)Cc1cnc[nH]1,12%[46.1 µM],2,11%,?,-2%,-3%
Cc1ccc(-n2c(O)c(/C=C3/C(c4ccccc4)=Nc4ccccc43)c(=O)[nH]c2=O)cc1,?,3,.,25µM*,4%,-24%
O=C1/C(=C/c2cccnc2)SC(=NCc2ccccc2)N1Cc1ccccc1,?,0,11%,0.56µM*,-3%,-14%
c1ccc(C[N+]23CN4CN(CN(C4)C2)C3)cc1,.,.,0%[14.2 µM],-3%[13.5 µM],.,.
CCOC(=O)COc1ccc(/C=C2\C(=O)NC(=S)N(c3ccc(OC)cc3)C2=O)cc1OC,.,5,.,.,.,45µM*
N#CC(C#N)=NNc1cccc(Cl)c1,.,19,2%,7%,-11%,56µM*
SMILES,NPSR antag,FBPA coupling cs,RGS12 GoLoco inh,ALDH1A1 inh,JMJD2E inh,Sfp inh
C[C@]12CC[C@H]3[C@@H](CCC4=CC(=O)CC[C@@]43C)[C@@H]1CC[C@@H]2C(=O)CO,-29%,-6,4%,?,5%,79µM*
O=C(O)c1cc(N=Nc2ccc([As](=O)(O)O)cc2)ccc1O,.,.,4%[14.2 µM],2%[13.5 µM],.,.
O=C(O)[C@@H]1CSC(c2cccnc2)N1 (stereo partly specified),.,-1,-4%,-9%,?,40µM*
CC(=O)Nc1ccc(N=Cc2c(O)n(Cc3ccco3)c(=O)[nH]c2=O)cc1,-20%,4,0%,9.5µM*,?,-14%
O=C1NC(=O)N(CCC2=CCCCC2)C(=O)/C1=C/c1ccc(O)cc1,8%,0,42%,0.79µM*,?,45µM*
C[C@@H](N)[C@@H](O)c1ccc(O)c(O)c1,.,.,-3%,2%,.,56µM*
S=c1[nH]nc(C2CC2)n1Cc1ccccc1,-1%,-7,8%,14µM*,-4%,56µM*
Nc1ncc([N+](=O)[O-])s1,.,.,-3%,25µM*,.,.
ClC1=C(Cl)C(Cl)(C2(Cl)C(Cl)=C(Cl)C(Cl)=C2Cl)C(Cl)=C1Cl,.,-14,.,.,.,?
OC[C@H]1O[C@@H](n2cnc3cc(Cl)c(Cl)cc32)[C@H](O)[C@H]1O,.,-2,1%,?,.,11%
COP(=S)(OC)Oc1ccc([N+](=O)[O-])cc1,.,3,5%,20µM*,-7%,-3%
Nc1ccc(Sc2ccc(N)cc2)cc1,.,.,3%,-8%,.,.
O=c1[nH]c(=S)n(-c2ccccc2F)c(O)c1C=NCc1ccco1,10%,0,10%,-14%,-9%,-10%
O=C(O)Cc1cnc[nH]1,-8%[46.1 µM],.,-5%,-10%,14µM*,50µM*
Fc1ccccc1N1CCN(Cc2c(F)cccc2F)CC1,-6%[46.1 µM],1,-5%,?,20µM*,?
N[C@@H](Cc1c[nH]c2cc([N+](=O)[O-])ccc12)C(=O)O,.,.,-12%[14.2 µM],4%[13.5 µM],.,.
CC(C)=C[C@H]1[C@@H](C(=O)OCc2cc3c(cc2Cl)OCO3)C1(C)C,.,.,4%[14.2 µM],-13%[13.5 µM],.,.
COc1ccc(N2C(=O)NC(=O)/C(=C/c3ccc4c(c3)Cc3ccccc3-4)C2=O)cc1,-12%,4,32%,?,?,56µM*
CCOP(=S)(OCC)SCn1c(=O)oc2cc(Cl)ccc21,.,-2,-7%,3%,-12%,56µM*
CN1CCc2nc(CO)c(CO)cc2C1,.,-4,.,7%[13.5 µM],.,4%
O=c1[nH]c(=S)n(C2CC2)c(O)c1/C=N/Nc1ccccc1,-12%,-1,19%,3.2µM*,?,50µM*
CC(C)N1CC=C(c2c[nH]c3ccccc23)CC1,-12%[46.1 µM],-2,7%,-12%,?,-1%
c1ccc(CNCCc2c[nH]c3ccccc23)cc1,.,1,.,.,.,-3%
